High-throughput results deposited in PubChem BioAssay by National Center for Advancing Translational Sciences (NCATS).
In the library only some 13% were active in any assay of this set; here they are far more common.
HCMV inh: blocks human cytomegalovirus replication; HFF cells, HCMV-luciferase reporter, 72 h; hits give low values; activity change, negative = inhibition, % at 57.5 µM; 4.5% of 410,000 active; in the data active means activity change below about -60%; inconclusive means no clear call, values can overlap the other calls; inactive means above about -39%
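Screen run at 2 compound doses on HFFs infected with reporter HCMV, MOI 1 PFU/cell. Luciferase activity from cell lysates at 72 h post infection gave inhibition relative to buffer-only and Salinomycin wells.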
Pf growth 96h: P. falciparum growth inhibition at 96 hours. Potency, µM (series often up to 28.7 µM), actives largely listed as inhibitors. 6.9% of 320,000 active. P. falciparum luciferase reporter growth, 96 h
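Parasite growth measured via integrated firefly luciferase reporter in P. falciparum. Infected erythrocytes at 2% hematocrit, 0.05% parasitemia final were treated 96 hours at 37 C under 5% CO2, and luminescence was read.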
Pf growth 48h: inhibits P. falciparum growth in the first generation, 48 h; Potency, µM (highest dose often 28.7 µM), most hits filed as inhibitors; AID 504832; 5.9% of 310,000 active; P. falciparum luciferase growth in erythrocytes, 48 h
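Here the parasites carry a stable luciferase gene and grow inside erythrocytes in Albumax-based RPMI medium with compound for one erythrocytic cycle. Activity is scored as loss of luminescent signal.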
HCV inhibitor: blocks hepatitis C virus; Huh7.5.1 HCVcc-Cre infection, luciferase reporter, 44 h; Potency, µM (series often up to 41.8 µM), usual class: inhibitors; 3.4% of 340,000 active; AID 651820
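Seed cells (1,000/well) for 4 h; treat with compound and infect with HCVcc-Cre, moi about 0.5. Incubate 44 h, then detect luciferase activity.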
A number is an active result; – = inactive; ? = inconclusive; · = no result given. Unless noted, the call rests on the fitted dose curve; in most records, active means well fitted inhibition curve with a large enough effect; inconclusive means small, poorly fitted or top-dose-only effect, or another doubt; inactive means no such curve, though single readings can be large or run the other way.

SMILES	HCMV inh	Pf growth 96h	Pf growth 48h	HCV inhibitor
CCCCCCCOC1(c2ccccc2)OC(=O)c2ccccc21 (configuration not stated)	–	6.6µM	?	–
O=C(c1ccco1)n1nc(-c2ccccc2)nc1NCc1ccc(F)cc1	–	·	·	·
O=C(Nc1ccc(OC(F)(F)F)cc1)N1CCc2nc(NCc3cccc(Oc4ccccc4)c3)ncc2C1	-92	·	·	·
Cc1ccccc1C1c2[nH]c3ccccc3c2CCN1C(=O)c1ccc(=O)n(C)n1 (configuration not stated)	–	13µM	?	–
COc1ccc(CCNC(=O)c2cccc(S(=O)(=O)N3CCCCC3)c2)cc1	-66	–	?	?
CCOc1ccc(NC(=O)c2ccc(CN3CCc4ccccc4C3)cc2)cc1	?	5.2µM	–	2µM
COc1cccc(-c2cc(N)nn2C(=O)Nc2ccc(Cl)cc2)c1	–	12µM	?	–
CCN(CC)C(=O)Cn1c(=O)n(Cc2ccc(C(=O)NCc3ccccc3Cl)cc2)c(=O)c2ccccc21	–	·	·	·
CCOC(=O)c1c(C)n(Cc2ccccc2)c2ccc(OCC(O)Cn3nc(C)cc3C)cc12 (configuration not stated)	–	–	12µM	?
O=C(Cn1nc(-c2ccc(Cl)cc2)c2ccccc2c1=O)Nc1cccc(C(F)(F)F)c1	–	·	·	·
O=S(=O)(CC(CN1CCOCC1)N1CCOCC1)c1ccccc1 (configuration not stated)	–	–	–	–
CCOC(=O)[C@@H]1[C@H]2COc3ccc(Br)cc3[C@H]2N2C(=O)N(c3cccc(F)c3)C(=O)[C@]12C	–	13µM	?	–
CC(=O)c1c(C)[nH]c(C(=O)N2CCN(S(=O)(=O)c3ccc(C)cc3C)CC2)c1C	–	?	?	–
COc1ccc(C(OCC(O)CNCCc2ccccc2)c2ccc(OC)cc2)cc1 (configuration not stated)	–	4.1µM	9.3µM	?
Cc1cc2oc3c(c(=O)c2cc1C)C(c1ccc(C(C)C)cc1)N(c1nc(C)c(C)s1)C3=O (configuration not stated)	–	·	·	·
CC(=O)Nc1nc2ccccc2n1Cc1ccccc1Cl	-96.3	?	3.29µM	–
COc1ccc(C(=O)/C=C/c2ccc(O)cc2)c(O)c1C/C=C(\C)CCC=C(C)C	-105	·	·	?
COc1ccc(-c2cc(-c3nnc(COC(=O)c4ccncc4)o3)c3ccccc3n2)cc1OC	–	?	12µM	–
COc1ccc(-c2csc(NC(=S)NC(=O)c3cccs3)n2)cc1OC	–	?	12µM	?
CCCCN1C(=O)C(O)=C(C(C)=O)C1c1ccc(OC)cc1OC (configuration not stated)	–	–	–	–
Cn1nnc2cc(NC(=O)Nc3cccc(Cl)c3)ccc21	-102	–	·	–
C=C(C)C(O)CC/C(C)=C/Cc1c(O)ccc(C(=O)/C=C/c2ccc(O)cc2)c1O (configuration not stated)	-67	·	·	?
CCOc1ccccc1NC(=O)C1CCN(S(=O)(=O)c2ccc3[nH]c(=O)oc3c2)CC1	–	·	·	·
COc1cc(C2CC(c3cccs3)=NN2C(=O)CCl)ccc1OC(F)F (configuration not stated)	-97	?	?	11µM
COc1ccc(-n2c(Cc3cccn3C)nnc2SCC(=O)N2CCCC2)cc1	–	?	?	?
SMILES	HCMV inh	Pf growth 96h	Pf growth 48h	HCV inhibitor
COc1ccc(C2CC(C(F)(F)F)n3nc(C(=O)O)c(Br)c3N2)cc1 (configuration not stated)	–	–	·	–
COc1ccc(C2=NOC(C(=O)Nc3cc(C)on3)C2)cc1OC (configuration not stated)	–	–	–	–
CCOC(=O)c1[nH]c(C)c(CCC(=O)N2CCN(c3cc(C)ccc3C)CC2)c1C	–	·	·	·
COc1ccc(NC(=O)C2CC(=O)N(CCc3ccc(Cl)cc3)C2)cc1 (configuration not stated)	-86	–	?	–
O=C(O)c1ccccc1N/N=C/c1c(Sc2nnnn2-c2ccccc2)nc2ccccn2c1=O	–	0.586µM	?	–
N#Cc1ccc(OCC(O)CN2CCN(CC(O)COc3ccc(C#N)cc3)CC2)cc1 (configuration not stated)	–	?	–	–
Nc1nc2ccc(C(=O)N3CCCCC3)cc2s1	–	4.1µM	–	–
Oc1ccccc1C=NCc1ccccc1	·	?	–	·
COc1ccc(C(=O)NCC(c2ccc(N(C)C)cc2)N2CCc3ccccc32)cc1 (configuration not stated)	-71	·	·	·
CCn1cc(C(=O)NCCc2ccccc2)c(=O)c2cc(S(=O)(=O)N(C)C3CCCCC3)ccc21	–	·	·	·
O=C(NC1CCSc2ccccc21)c1cccc(Cl)c1 (configuration not stated)	–	15µM	?	–
CC(C)n1c(SCC(=O)Nc2ccc(F)cc2)nc2c(oc3ccccc32)c1=O	–	·	·	·
CC(C)c1ccc(/C=c2\sc3nc(-c4ccncc4)nn3c2=O)cc1	–	4.15µM	–	–
Cc1ccc(S(=O)(=O)N2CCN(C(=O)CCc3nc4ccccc4c(=O)[nH]3)CC2)c(C)c1	–	11.7µM	?	–
Oc1ccc(Nc2nc(-c3cccs3)cs2)cc1	–	–	–	?
COc1ccc(Cn2c(CO)cnc2SCc2cccc(C)c2)cc1	–	·	·	·
Cc1ccc(NS(=O)(=O)c2cc3[nH]c(=O)c(=O)[nH]c3cc2C)cc1N(C)C	–	·	·	·
COc1cccc(-c2ncc3ccccc3c2COC(=O)c2ccc(Br)cc2)c1	–	?	?	–
CCCCNc1c(-c2ccc(SC3CCCCC3)c(OC)c2)nc2ccc(Cl)cn12	–	2.1µM	8.3µM	–
COCCn1c(CCC(=O)Nc2ccc(C)c(Cl)c2)nc2cccnc21	–	·	·	·
O=C(c1n[nH]c(=O)c2ccccc12)N1CCN(c2ccc(F)cc2)CC1	-102	–	–	–
C[C@H](CO)N1C[C@H](C)[C@@H](CN(C)C(=O)c2ccc(N3CCN(C)CC3)cc2)OCc2cn(nn2)CCCC1=O	–	·	·	·
OC(CNCC(c1ccco1)N1CCCCC1)c1ccccc1 (configuration not stated)	–	?	1.3µM	–
CCN1C(=O)[C@H]2[C@@H](c3ccc(-c4ccc5c(c4)OCO5)cc3)N[C@@](Cc3ccccc3)(C(=O)OC)[C@H]2C1=O	–	·	·	–
CCOC(=O)c1nnn(-c2nn3nnnc3c3ccccc23)c1C	–	–	0.93µM	–
C=C1CCC[C@]2(C)C[C@H]3OC(=O)C(CN[C@@H](C)c4ccccc4)[C@H]3CC12 (some centres not stated)	-64	?	?	?
Nc1c(-c2nc(-c3ccccc3)cs2)c2ccccn2c1C(=O)c1ccc2c(c1)OCO2	–	·	·	·
COCC(=O)Nc1cc(=O)n(C)c(=O)n1C	–	–	–	–
CS(=O)(=O)c1ccc(Cl)c(NC(=O)COC(=O)CNC(=O)c2ccccc2)c1	–	–	?	–
